Only a sample is shown.
IDE exosite FP: exo-site inhibitors of human IDE, primary screen, biochemical, fluorescence anisotropy, probe displacement; Insulin-degrading enzyme (Homo sapiens), P14735; AID 1259349, 2017; 17,000 compounds, 6.3% hits; purified IDE, FL-6b probe fluorescence polarization; active compounds read low; z-score at 20 µM;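 active = z-score of -3 or lower, meaning strong loss of probe binding signal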;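 also: His-tagged human IDE residues 42-1019 made in E. coli with 30 nM FL-6b probe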
Active calls of the source: *.

C/C=C/c1ccccc1[C@@H]1[C@@H](C#N)N(C(=O)CN2CCOCC2)[C@@H]1CO was read as IDE exosite FP 0.38.
Screening COc1cccc(CNC(=O)C[C@@H]2CC[C@H]3[C@@H](COc4ccc(NS(=O)(=O)c5ccccc5F)cc4C(=O)N3C)O2)c1 returned IDE exosite FP -0.3.
Screening CCS(=O)(=O)N1CCCCN2[C@H](CO)[C@H](c3ccc(-c4cccc(C#N)c4)cc3)[C@H]2C1 returned IDE exosite FP 1.1.
COCC(=O)Nc1ccc2c(c1)OC[C@@H](C)N(C)C[C@H](C)[C@H](OC)CN(C)C2=O was read as IDE exosite FP -0.14.
For O=C(c1cccnc1)N1CC(=O)N2[C@H](CO)[C@@H](c3ccc(-c4ccc(F)cc4)cc3)[C@H]2C1 the results were IDE exosite FP -0.13.
For CC(=O)N1[C@H](CO)[C@H](c2ccccc2)[C@H]1CN(CC(C)C)C(=O)c1ccccn1 the results were IDE exosite FP -0.43.
O=C(c1cccnc1)N1CCCCN2[C@H](C1)[C@@H](c1ccc(C#Cc3cccnc3)cc1)[C@@H]2CO was read as IDE exosite FP 1.9.
Screening CCC(=O)N1CC2(C1)[C@@H](c1ccc(-c3ccc(F)cc3)cc1)[C@H](CO)N2C(C)=O returned IDE exosite FP 1.2.
For O=C(NC1CCCC1)N1CCCCN2[C@H](C1)[C@H](c1ccc(-c3ccccc3)cc1)[C@@H]2CO the results were IDE exosite FP -2.1.
